In ChEMBL document CHEMBL3988442, “University of Dundee, Small-Polar-MMV Screening Library” (2021):
Screen size: about 48,000 compounds; about 13,000 (27%) showed an effect of 50% or more. Some of the results follow.

tested on: Wolbachia pipientis; assay: Anti-Wolbachia Cell-Based Screen; type: functional; set-up: scale not given: in the data most compounds retested in dose-response had high values; settings: 5 µM

First: O=C(CNC(=O)c1ccoc1)NC(c1ccc(F)cc1)C(F)(F)F (centres undefined)
Second: Cn1cccc(NC(=O)NCCc2cccc(O)c2)c1=O
The “Percent Effect” value of the first is lower: 0.03163% for the first, 2.871% for the second.

Going from `CC1CN(C(=O)c2nccnc2N)c2ccc(F)cc2O1` (centres undefined) to `CN(C)C(=O)c1cc(-c2cnc(N)nc2)nc2cc(F)ccc12`, the “Percent Effect” value rises from -7.593% to 2.349%.

Compared with `COCCN(CCOC)C(=O)c1sc(C)nc1C`, `Cc1cc(C(=O)NCc2csc(N(C)C)n2)c2ccc(C)c(C)c2n1` is higher in “Percent Effect” value: -9.667% for the first, 2.506% for the second.

Compared with `CCC(C)(C)NC(=O)C[S+]([O-])Cc1csc(C2CCCC2)n1` (centres undefined), `CC(=O)N(C)c1nc(Cn2nnnc2C2CCCC2)cs1` is higher in “Percent Effect” value: -6.862% for the first, 98.73% for the second.

Going from `Cc1ccc(C)c(CS(=O)(=O)CC(=O)N(C)Cc2cccc(F)c2)c1` to `CC(C)c1nc(S(=O)(=O)N(C)c2cc(F)ccc2F)c[nH]1`, the “Percent Effect” value rises from -31.79% to 7.665%.

Going from `Cc1nc(C)n(CC2CCCN2c2ncnc3sccc23)n1` (centres undefined) to `Cc1nc(C)n(CC2CCCN2c2ncnc3ccsc23)n1` (centres undefined), the “Percent Effect” value rises from 103.4% to 106.3%.

Compared with `c1nc(N2CCCC2Cn2cncn2)c2ccsc2n1` (centres undefined), `c1cnn(CC2CCCN2c2ncnc3sccc23)c1` (centres undefined) is lower in “Percent Effect” value: -0.0676% for the first, -19.57% for the second.

First: c1ccc2c(N3CCCC3Cn3cccn3)ncnc2c1 (centres undefined)
Second: c1cnn(CC2CCCN2c2ncnc3ccsc23)c1 (centres undefined)
The “Percent Effect” value of the first is lower: -8.877% for the first, 77.53% for the second.

First: c1cnn(CC2CCCCN2c2ncnc3sccc23)c1 (centres undefined)
Second: c1cnn(CC2CCCN2c2ncnc3c2CCC3)c1 (centres undefined)
The “Percent Effect” value of the first is higher: -1.869% for the first, -39.95% for the second.

Going from `c1nc(N2CCCC(Cn3cncn3)C2)c2ccsc2n1` (centres undefined) to `c1nc(N2CCCC(Cn3cncn3)C2)c2sccc2n1` (centres undefined), the “Percent Effect” value rises from 13.9% to 164.6%.

Compared with `Cc1sc2ncnc(N3CCCC3Cn3cccn3)c2c1C` (centres undefined), `Cc1nc(C)n(CC2CCCN2c2ncnc3sc(C)c(C)c23)n1` (centres undefined) is lower in “Percent Effect” value: 126.3% for the first, 109.1% for the second.

Going from `c1nc2c(c(N3CCCC(Cn4cncn4)C3)n1)CCC2` (centres undefined) to `Cc1nc(C)n(CC2CCCN2c2ncnc3c2CCC3)n1` (centres undefined), the “Percent Effect” value rises from -15.31% to -5.699%.

Going from `Cc1nc(C)n(CC2CCCN(c3ncnc4sccc34)C2)n1` (centres undefined) to `Cc1nc(C)n(CC2CCCCN2c2ncnc3ccsc23)n1` (centres undefined), the “Percent Effect” value rises from 4.886% to 109.8%.

Going from `COc1ccc(CN2C[C@@H]3[C@H](CC(=O)N4CCCC4)[C@@H]3C2)cc1.O=C(O)C(F)(F)F` to `CN(C)C[C@@H]1CCC[C@@H]2CN(c3cccnc3)C[C@@H]21.O=C(O)C(F)(F)F`, the “Percent Effect” value rises from -9.887% to 5.573%.

Going from `CCN(Cc1ccoc1)Cc1nc(COC)no1` to `Cc1ccc(-c2nc(CNCCn3cccn3)cs2)o1`, the “Percent Effect” value rises from -32.73% to -0.9463%.

First: c1nc(N2CCCCC2Cn2cncn2)c2sccc2n1 (centres undefined)
Second: CN(C)C(=O)C1CCCN1c1ncnc2ccsc12 (centres undefined)
The “Percent Effect” value of the first is lower: 0.3831% for the first, 11.36% for the second.

First: CN1CCN(C(=O)C2CCCN2c2ncnc3ccsc23)CC1 (centres undefined)
Second: Cc1csc(CNC(=O)N2CCCC(c3nncn3C)C2)n1 (centres undefined)
The “Percent Effect” value of the first is lower: -5.799% for the first, 102.5% for the second.

First: Cc1nc(C)n(CC2CCCCN2c2ccnc(-c3ccccc3)n2)n1 (centres undefined)
Second: Cc1nc(C)n(CC2CCCN2c2ccnc(-c3ccccc3)n2)n1 (centres undefined)
The “Percent Effect” value of the first is lower: -2.922% for the first, 6.693% for the second.

Going from `CN(C)C1Cc2ccccc2N(S(=O)(=O)c2cccc(C#N)c2)C1` (centres undefined) to `CC(C)(C)NC(=O)C1CSCN1S(=O)(=O)c1ccccc1F` (centres undefined), the “Percent Effect” value rises from -17.15% to -0.6778%.

Compared with `CC(C)CC(=O)N1CCN(C(=O)N(C)C)CC2(CC(=O)N(C)C2)C1` (centres undefined), `CC(=O)N(C)c1nc(CN2CCN(Cc3nccn3C)CC2)cs1` is lower in “Percent Effect” value: -13.83% for the first, -41.34% for the second.

First: Cc1noc(C2CCCN(C(=O)c3cc(-c4ccccc4)on3)C2)n1 (centres undefined)
Second: Cn1cnnc1C1CCCN(C(=O)c2cc(-c3ccccc3)on2)C1 (centres undefined)
The “Percent Effect” value of the first is lower: 95.63% for the first, 103.3% for the second.

First: CCOC1CCN(C(=O)c2cc(-c3ccc(Cl)cc3)on2)CC1
Second: COC1CCN(C(=O)c2cc(-c3ccc(Cl)cc3)on2)CC1
The “Percent Effect” value of the first is lower: -1.009% for the first, 1.194% for the second.

Compared with `Cn1cnnc1C1CCN(C(=O)c2cc(-c3ccccc3)on2)CC1`, `Cn1cnnc1C1CCCN(C(=O)c2cnc3ccccc3n2)C1` (centres undefined) is lower in “Percent Effect” value: 84.11% for the first, -5.928% for the second.

First: CCOc1ncccc1C(=O)N1CCCC(c2nncn2C)C1 (centres undefined)
Second: CCOc1ncccc1C(=O)N1CCCC(c2nccn2CCOC)C1 (centres undefined)
The “Percent Effect” value of the first is higher: 139.9% for the first, -5.342% for the second.

Going from `Cn1cnnc1C1CCCN(C(=O)NCc2ccccc2)C1` (centres undefined) to `Cn1cnnc1C1CCCN(C(=O)NCc2ccccn2)C1` (centres undefined), the “Percent Effect” value rises from -1.027% to 107.2%.

Compared with `Cc1noc(C2CCCN(C(=O)c3cc(Cl)cn3C)C2)n1` (centres undefined), `Cc1noc(C2CCCN(C(=O)c3cc(Cl)ccc3F)C2)n1` (centres undefined) is higher in “Percent Effect” value: -4.017% for the first, -1.909% for the second.

First: Cn1cnnc1C1CCCN(C(=O)NCc2cc[nH]n2)C1 (centres undefined)
Second: Cn1cnnc1C1CCCN(C(=O)NCCc2ccccn2)C1 (centres undefined)
The “Percent Effect” value of the first is higher: -3.292% for the first, -4.673% for the second.

First: COc1ccc(CNC(=O)NC2CCN(CC(F)F)CC2)cc1C
Second: COc1ccc(CNC(=O)CCn2cc(C)cn2)cc1C
The “Percent Effect” value of the first is higher: 8.282% for the first, -6.428% for the second.

Compared with `CSc1cccc(CC(=O)N[C@@H]2CCNC[C@H]2O)c1`, `Cl.NCC1CCCCN1C(=O)Cc1ccc(F)c(F)c1` (centres undefined) is lower in “Percent Effect” value: -1.267% for the first, -20.4% for the second.

Compared with `Cn1cnnc1C1CCCN(C(=O)c2ccccn2)C1` (centres undefined), `c1ccc(-c2nnc([C@H]3CCN(C4CCC4)C3)o2)cc1` is lower in “Percent Effect” value: 140.5% for the first, -5.137% for the second.

First: c1cc(-c2ccc3c(c2)CCC32CCNCC2)ccn1
Second: c1cc(-c2nnc([C@H]3CCN(C4CCCCC4)C3)o2)ccn1
The “Percent Effect” value of the first is higher: -7.075% for the first, -11.18% for the second.

Going from `CC1(C)Cc2c(cnn2-c2cccc(F)c2)C(NC2CCSCC2)C1` (centres undefined) to `O=C(NCC1(N2CCOCC2)CCSC1)Nc1ccccn1` (centres undefined), the “Percent Effect” value rises from 7.076% to 27.17%.

First: CCCn1cc(-c2cc(C(=O)N(C)C)c3cccc(C)c3n2)cn1
Second: CCCn1cc(-c2cc(C(=O)N(C)C)c3ccc(C)cc3n2)cn1
The “Percent Effect” value of the first is higher: 108.4% for the first, 103.4% for the second.

Compared with `CO[C@H]1CNC[C@@H]1NC(=O)c1cc(C)nc2c(C)c(C)ccc12`, `Cc1ccc2c(C(=O)N(C)C)cc(-c3cnn(CCO)c3)nc2c1C` is higher in “Percent Effect” value: -8.867% for the first, 115.7% for the second.

Compared with `COc1ccc2nc(C3CC3)cc(C(=O)NCC(=O)N(C)C)c2c1`, `CCCn1cc(-c2cc(C(=O)N(C)C)c3ccc(OC)cc3n2)cn1` is higher in “Percent Effect” value: -4.105% for the first, 91.31% for the second.

Compared with `Cc1cc(C)c2c(C(=O)N(C)C)cc(-c3cnc(N)nc3)nc2c1`, `Cc1ccc2nc(-c3cnc(N)nc3)cc(C(=O)N(C)C)c2c1` is higher in “Percent Effect” value: -4.473% for the first, -1.148% for the second.

Compared with `COc1ccc2c(C(=O)N(C)C)cc(-c3cnc(N)nc3)nc2c1`, `COc1nc2c(cc1C(=O)NCc1nc(CSC)no1)CCC2` is higher in “Percent Effect” value: -11.66% for the first, -10.56% for the second.

Going from `CN(Cc1cccs1)c1nc2c(cnn2C(C)(C)C)c(=O)[nH]1` to `CC(=O)N(C)c1nc(Cn2nnnc2C(C)(C)C)cs1`, the “Percent Effect” value rises from -5.539% to 75.49%.

Going from `CSCCc1n[nH]c2c1CN(S(=O)(=O)c1c(C)nn(C)c1C)CC2` to `Cc1cn2nc(N3CCCN(Cc4noc(C)n4)CC3)sc2n1`, the “Percent Effect” value rises from -3.086% to 4.27%.

First: Cc1ccc(C(C)NC(=O)Nc2ccccc2CN2CCOCC2)o1 (centres undefined)
Second: Cc1ccc(Oc2ncccc2CNS(=O)(=O)N2CCOCC2)cn1
The “Percent Effect” value of the first is lower: 2.687% for the first, 3.348% for the second.

Compared with `O=C(Cc1ccccc1F)N1CCC[C@@H]1Cn1c(=O)oc2ccccc21`, `COC[C@@]12CCO[C@@H]1CCN(C(=O)Cc1ccccc1F)C2` is lower in “Percent Effect” value: 111.4% for the first, 7.252% for the second.

First: Cc1nc(CN2CCN(c3ncnc4ccccc34)CC2)no1
Second: Cc1nc(CN2CCN(c3ccc(Cl)cn3)CC2)no1
The “Percent Effect” value of the first is lower: -20.36% for the first, 102.8% for the second.

First: Cc1noc(CN2CCN(CC(C)O)CC2)n1 (centres undefined)
Second: Cc1noc(CN2CCN(CCO)CC2)n1
The “Percent Effect” value of the first is higher: 16.1% for the first, -2.451% for the second.

Going from `Cc1nc(CN2CCN(C(=O)CCc3cccc(Cl)c3)CC2)no1` to `Cc1nc(CN2CCN(c3cncc(Cl)n3)CC2)no1`, the “Percent Effect” value rises from 2.234% to 85.67%.

Going from `Cc1nc(CN2CCN(Cc3nccn3C)CC2)no1` to `Cc1noc(CN2CCN(c3cncc(Cl)n3)CC2)n1`, the “Percent Effect” value rises from 1.161% to 120%.

Going from `CCN(CC)CC(=O)Nc1ccc(-n2ccc(C(N)=O)n2)cc1` to `CNC(=O)c1ccc(=O)n(Cc2csc(N(C)C(C)=O)n2)c1`, the “Percent Effect” value rises from -9.684% to 1.068%.

Compared with `c1cc(C2CN(C3CCCCC3)C2)n[nH]1`, `c1cc(C2CN(C3CCCC3)C2)n[nH]1` is higher in “Percent Effect” value: 79.34% for the first, 154.3% for the second.

Going from `c1cc(C2CCN(C3CCCCC3)C2)n[nH]1` (centres undefined) to `FC(F)(F)c1ccc2nc([C@H]3CCN(C4CCCCC4)C3)[nH]c2c1`, the “Percent Effect” value falls from 99.9% to 3.029%.

Going from `F[C@@H]1CN(C2CCC2)C[C@@H]1OCc1nc2ncccc2[nH]1` to `c1ccc(Cc2nnc([C@H]3CCN(C4CCCCC4)C3)o2)cc1`, the “Percent Effect” value rises from 0.839% to 3.661%.

Going from `Clc1ccc(-c2nnc([C@H]3CCN(C4CCCCC4)C3)o2)cc1` to `CC(=O)N(c1ccc(C)cc1)c1nc(CN2CCCCC2C)cs1` (centres undefined), the “Percent Effect” value falls from 11.2% to 5.84%.

Compared with `CC(=O)N(CCC(=O)NC1(C#N)CCC1)Cc1ccccc1`, `CC(=O)N(c1ccc(F)cc1)c1nc(CN2CCCC2C(C)C)cs1` (centres undefined) is higher in “Percent Effect” value: -20.67% for the first, -4.339% for the second.

Going from `Oc1ccc([C@H]2Oc3cc(O)cc(O)c3C[C@@H]2O)cc1` to `Cc1ccc(=O)n(Cc2csc(N(C)C3CC3)n2)n1`, the “Percent Effect” value rises from 2.317% to 2.512%.

Going from `CC(=O)N(C)c1nc(CN2CCN(c3nccs3)CC2)cs1` to `CCN(C(C)=O)c1nc(CN2CCN(c3nccs3)CC2)cs1`, the “Percent Effect” value falls from -57.57% to -119%.

First: CN(C)C(=O)Cc1nc(CN2CCn3c(nnc3C3CC3)C2)cs1
Second: CCc1nnnn1Cc1csc(N(C)C(C)=O)n1
The “Percent Effect” value of the first is lower: 2.901% for the first, 97.38% for the second.

With `CC(=O)N(C)c1nc(Cn2nnnc2C(C)C)cs1` the “Percent Effect” value was 102.4%.
